The results in this text go back to PubChem BioAssay (NCATS).

Assay [1] in a line: Cell Viability - BJ (AID 421; calls by dose curve;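 also: potency is read from the fitted curve at half-maximal effect; cells exposed to compound for 40 hours at 37 °C before readout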). To be noted: BJ fibroblast viability, qHTS. A digest of the protocol: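 Cytotoxicity in human BJ foreskin fibroblasts is scored as loss of cellular ATP after a 40-hour exposure, measured by luciferase luminescence. Controls are DMSO and 100 uM tamoxifen.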
For orientation: qHTS replaces the single test concentration by a dilution series.

Assay [2] is described as follows: Cell Viability - Jurkat (AID 426;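 active = dose-dependent loss of cell ATP signal giving a full or clear fitted curve, ranked by lower potency value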; also: potency is read from the fitted curve at half-maximal effect). As to conditions: qHTS. The essentials: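 Luminescent ATP read-out (CellTiter-Glo, 20 min at room temperature) after 40 hr compound exposure at 37 °C of Jurkat E6-1 cells, 5000/well. Decreased ATP taken as cytotoxicity; AC50 from standard Hill equation.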
Assay [3] is described as follows: Cell Viability - Hek293 (AID 427;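 active = compounds whose dose-response curve shows a full or clear partial loss of cell viability, called from curve shape rather than a numeric limit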;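 also: potency is read from the fitted curve at half-maximal effect; cells exposed to compound for 40 hours at 37 °C before reading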). To be noted: qHTS. A digest of the protocol: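 qHTS, human embryonic kidney (adenovirus-transformed) cells; 40 hr cpd, 37 °C; CellTiter-Glo ATP luminescence. Norm: DMSO = 0, 100 uM tamoxifen = 100% inhibition. Hill-fit AC50.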
A short description of assay [4]: Cell Viability - HepG2 (AID 433; calls by dose curve; also: potency is read from the fitted curve at half-maximal effect). To be noted: qHTS. A digest of the protocol:
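In this qHTS format, a 40 h, 37 °C compound incubation of HepG2 cells in complete medium precedes a 20 min CellTiter-Glo step at room temperature. Tamoxifen and doxorubicin serve as positive controls; Hill-equation fits yield AC50.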

The nature of assay [5]: Cell Viability - MRC5 (AID 434; calls by dose curve;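 also: potency is read from the fitted curve at half-maximal effect; potency reflects cytotoxicity seen as loss of intracellular ATP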). To be noted: MRC5 lung fibroblast viability, qHTS. The essentials:
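Decrease in intracellular ATP, quantified by luciferase light output, reflects compound toxicity toward MRC5 cells exposed for 40 hr in complete culture medium. Concentration-response curves, scaled between DMSO and 100 uM tamoxifen, gave AC50 values.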

Assay [6] in a line: Cell Viability - SK-N-SH (AID 435; calls by dose curve; also: potency is read from the fitted curve at half-maximal effect). To be noted: SK-N-SH neuroblastoma cell viability qHTS. The essentials:
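Human neuroblastoma line, 40 h exposure at 37 °C, ATP quantified via luciferase luminescence; DMSO and 100 uM tamoxifen define 0 and 100% inhibition for AC50 fitting.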

Assay [7] deals with Mitogen-activated protein kinase 10 (Mus musculus) (UniProt Q61831). The experiment in a line: JNK3 AlphaScreen Assay (AID 530; active = well fitted curve in either direction with a large enough effect, not every such curve was filed as active;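 also: kinase came from lysate of stimulated human HepG2 cells; % is scaled to controls: 0 for no effect and ±100 for the full control effect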). To be noted: JNK3 lysate, c-Jun phosphorylation; series mostly up to 57.1 µM. A digest of the protocol: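 Biotinylated GST-cJun(1-79) served as substrate for JNK3 in HepG2 lysates stimulated with IL-1beta and TNF-alpha. ATP was 10 uM final, pH 7.6. Ser73 phosphorylation was quantified by AlphaScreen (680 nm excitation).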

A short description of assay [8]: Cell Viability - N2a (AID 540).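 Also: plate controls were DMSO alone for no effect and tamoxifen control for full effect; nearly all actives have a fitted effect of over 45% in size.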 As to conditions: N2a mouse neuroblastoma cell viability; activity change, negative = cytotoxicity: at 92.2 µM (top of the series). A digest of the protocol:
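N2a mouse neuroblastoma, 1500 cells/well, 5 hr settle; compound 40 hr, 37 °C; CellTiter-Glo 20 min RT; luminescence; Hill-fit AC50.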

The nature of assay [9]: Cell Viability - NIH 3T3 (AID 541).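 Also: plate controls were DMSO alone for no effect and tamoxifen positive control for full effect; nearly all actives have a fitted effect of over 25% in size.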 As to conditions: NIH 3T3 cell viability, qHTS; activity change, negative = cytotoxicity: at 92.2 µM (top of the series). A digest of the protocol:
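qHTS format; 40 hr compound exposure, 37 °C; CellTiter-Glo luminescence (cellular ATP) read-out after 20 min at RT. Decrease in ATP = cytotoxicity; AC50 from standard Hill fit.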

The nature of assay [10]: Cell Viability - HUV-EC-C (AID 542). Also: % is scaled to controls: 0 for no effect and ±100 for the full control effect; nearly all actives have a fitted effect of over 35% in size. As to conditions: HUV-EC-C endothelial cell viability, qHTS; series mostly up to 92.2 µM. A digest of the protocol: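 Luminescent ATP read-out (CellTiter-Glo, 20 min room temperature) after 40 hr compound treatment of HUV-EC-C cells at 37 °C. Concentration-response data fitted with the standard Hill equation to give AC50; tamoxifen and doxorubicin served as positive controls.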

The nature of assay [11]: Cell Viability - H-4-II-E (AID 543). Also: % is scaled to controls: 0 for no effect and ±100 for the full control effect; nearly all actives have a fitted effect of over 35% in size. As to conditions: H-4-II-E rat hepatoma viability; series mostly up to 92.2 µM. A digest of the protocol:
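qHTS, rat hepatoma H-4-II-E, 1500 cells/well; 40 hr compound exposure, 37 °C; CellTiter-Glo ATP luminescence after 20 min RT; AC50 by standard Hill fit.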

Assay [12] in a line: Cell Viability - SH-SY5Y (AID 544). Also: nearly all actives have a fitted effect of over 55% in size. As to conditions: SH-SY5Y neuroblastoma cell viability; viability change, negative = cytotoxic: at 92.2 µM (top of the series). A digest of the protocol:
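SH-SY5Y, 1500 cells/well, 5 hr pre-incubation 37 °C; cpd 40 hr 37 °C; CellTiter-Glo 20 min RT; luminescence (ATP) read. qHTS concentration-response, Hill fit → AC50. Tamoxifen, doxorubicin as positive controls.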

Assay [13] is described as follows: Cell Viability - Renal Proximal Tubule (AID 545). Also: nearly all actives have a fitted effect of over 40% in size. To be noted: renal proximal tubule cells viability, primary cells of rat origin; series mostly up to 91.7 µM. A digest of the protocol:
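In this qHTS format, normal rat kidney-derived proximal tubule cells in complete culture medium receive compound titrations, then sit 40 hours at 37 °C before luciferase-based ATP quantitation; potency is reported as AC50 from concentration-response curves.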

Assay [14] in a line: Cell Viability - Mesenchymal (AID 546).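 Also: cells exposed to compound for 40 hours before reading.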 To be noted: mesenchymal cells viability, qHTS; series mostly up to 91.7 µM. A digest of the protocol:
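In this qHTS cytotoxicity format, glomerulus-derived human mesenchymal kidney cells received compound for 40 hr, then luciferase-based ATP quantitation. Concentration-response data were fitted with the Hill equation.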

A short description of assay [15]: Cellular Toxicity (caspase-3) HepG2 (AID 654).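 Also: cells exposed to compound for 16 hours before reading; 0% = DMSO alone and 100% = caspase signal from 100 µM tamoxifen.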 To be noted: HepG2 caspase-3 activation, luminescence; series mostly up to 92.2 µM. The essentials: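 Luminescent Caspase-Glo 3/7 readout after 16 hr compound exposure of human hepatocellular carcinoma HepG2 cells at 37 °C; qHTS concentration-response, normalized DMSO = 0%, 100 uM tamoxifen = 100%; AC50 by standard Hill equation.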

Assay [16] in a line: Cellular Toxicity (caspase-3) HUV-EC-C (AID 656).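 Also: cells exposed to compound for 16 h.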 As to conditions: HUV-EC-C cells, caspase-3 activation (apoptosis), vehicle = 0, 100 µM tamoxifen = 100%; series mostly up to 92.2 µM. The essentials: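 Concentration-dependent caspase 3/7 induction was assessed in HUV-EC-C cells exposed for 16 hours. Data scaled between DMSO and tamoxifen (100 uM) controls.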
A short description of assay [17]: Cellular Toxicity (caspase-3) SHSY5Y (AID 657).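 Also: cells exposed to compound for 16 hours at 37 °C.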 To be noted: SH-SY5Y caspase-3 activation, DMSO zero, 10 µM staurosporine = 100%; series mostly up to 91.7 µM. The essentials: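 Readout: caspase-cleaved peptide-aminoluciferin substrate driving luciferase light in SH-SY5Y neuroblastoma cells after 16 h treatment. Response normalized to DMSO and 10 uM staurosporine controls.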

The nature of assay [18]: Cellular Toxicity (caspase-3) BJ (AID 658). As to conditions: BJ fibroblasts, luminescence, normalized: DMSO 0%, staurosporine 100%; series mostly up to 91.7 µM. The essentials: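 Plated BJ cells (1000/well) rested 5 hr, received compound for 16 hr at 37 °C, then Caspase-Glo 3/7 reagent for 1 hr at room temperature before luminescence reading.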
Assay [19] in a line: Cellular Toxicity (caspase-3) MRC-5 (AID 659).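 Also: cells exposed to compound for 16 h at 37 °C.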 To be noted: MRC-5 cells, luminescence, normalized: DMSO 0%, 10 µM staurosporine 100%; series mostly up to 91.7 µM. A digest of the protocol:
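Apoptosis readout in MRC-5 cells: luciferase light generated after caspase 3/7 cleaves a peptide-aminoluciferin substrate, measured post 16 hr compound incubation at 37 °C.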

The nature of assay [20]: Cellular Toxicity (caspase-3) Jurkat (AID 655).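 Also: cells exposed to compound for 16 h at 37 °C before reading.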 To be noted: Jurkat caspase-3 activation, luminescence; caspase-3 activation: at 92.2 µM (top of the series), DMSO = 0%, tamoxifen = 100%. The essentials: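 qHTS in human Jurkat T-cell leukemia line: 16 hr compound treatment at 37 °C, caspase-3/7 activity measured by Caspase-Glo luminescence. AC50 derived from Hill equation.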

Unmarked numbers belong to inactive results. Results filed as inconclusive are left out. The source made the active and inactive calls. Unless noted, calls follow the shape of the dose curve; as a rule, active = well fitted curve in the direction sought with a large enough effect; inconclusive = small, poorly fitted or top-dose-only effect, or another doubt; inactive = no such curve, though single readings can be large; an effect the other way counts as inactive or inconclusive.

As to `Cc1ccc(C)c(N)c1`, the Potency in assay [1], in assay [2], in assay [3], in assay [4], in [5] and in assay [6] was > 92 µM each time. For the same molecule, the molecule was classed as inactive in assay [7], in [16], in [17], in [18] and in [19]. In addition, in assay [8], the activity change, negative = cytotoxicity is -15.8%. For the same molecule, the Potency entry in assay [9], in [10], in [11], in [12], in assay [13] and in assay [14] was “inactive” in each case. For the same molecule, the Potency result in assay [15] was “inactive”.
Turning to `ICCc1ccccc1`, the Potency in assay [1], in assay [2], in [3], in [4], in assay [5] and in [6] was > 92 µM throughout. Further, the call in [7], in [16], in assay [17], in assay [18] and in assay [19] was inactive. The activity change, negative = cytotoxicity in [8] was 0.359%. The Potency result in assay [9], in assay [10], in assay [11], in assay [13], in [14] and in [15] was “inactive” throughout. The viability change, negative = cytotoxic in [12] is -96.6% (active).
As for `Cc1cccc2ccccc12`, the Potency in assay [1], in assay [2], in assay [3], in assay [4], in assay [5] and in assay [6] was > 92 µM throughout. The molecule was called inactive in assay [7], in assay [16], in assay [17] and in [18]. Also, the activity change, negative = cytotoxicity in assay [8] was -4.08%. Moreover, the Potency result in assay [9], in assay [10], in [11], in assay [12], in [13] and in assay [15] was “inactive” in each case. Besides, in assay [20], the caspase-3 activation is -1.75%.
In the case of `O=CNc1ccccc1`, the Potency in [1], in assay [2], in assay [3], in assay [4], in assay [5] and in [6] was > 92 µM throughout. Besides, the call in [7], in assay [16], in assay [17], in [18] and in [19] was inactive. In assay [8], the activity change, negative = cytotoxicity is 5.69%. Further, the Potency result in assay [9], in assay [10], in assay [11], in assay [12], in [13] and in assay [14] was “inactive” each time. The Potency entry in assay [15] was “inactive”.
Turning to `C(=C/c1ccccc1)/c1ccccc1`, the Potency in assay [1], in assay [2], in assay [3], in assay [4], in assay [5] and in assay [6] was > 92 µM throughout. The molecule was called inactive in [7], in assay [16], in assay [17], in [18] and in [19]. Also, the activity change, negative = cytotoxicity in [8] was -0.717%. The Potency result in assay [9], in assay [10], in assay [11], in [12], in assay [13] and in assay [14] was “inactive” in each case. Besides, the caspase-3 activation in assay [20] is 0.745%.
